Source: the supplement of paper PMC11001985
Values without a mark were called inactive.

compound: C#CCNC(=O)CCSSCCC(=O)NCCc1ccc(C=O)c(C=O)c1; assay: lysine labeling ratio R10:1 (500 µM / 50 µM probe), SILAC-ABPP in living cells; higher = lower intrinsic lysine reactivity toward the probe, active = 2 or less; conditions: HeLa; probe concentrations 500 vs 50 µM
Procedure, shortened: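 An alkyne-tagged lysine probe with a disulfide linker labelled living HeLa cells in PBS at room temperature at either 50 µM or 500 µM, using SILAC light and heavy cells in forward and reverse label swaps. Lysates were mixed, clicked to biotin-azide, trypsin-digested, enriched on neutravidin, DTT-released, alkylated and measured by LC-MS/MS on a TIMS-TOF Pro. Each lysine's R is the filtered median high-probe/low-probe MS1 peptide ratio, combined as the median over forward and reverse replicates, with 20 as the upper limit.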

Sequence of UniProt P12956 (P12956 whole entry): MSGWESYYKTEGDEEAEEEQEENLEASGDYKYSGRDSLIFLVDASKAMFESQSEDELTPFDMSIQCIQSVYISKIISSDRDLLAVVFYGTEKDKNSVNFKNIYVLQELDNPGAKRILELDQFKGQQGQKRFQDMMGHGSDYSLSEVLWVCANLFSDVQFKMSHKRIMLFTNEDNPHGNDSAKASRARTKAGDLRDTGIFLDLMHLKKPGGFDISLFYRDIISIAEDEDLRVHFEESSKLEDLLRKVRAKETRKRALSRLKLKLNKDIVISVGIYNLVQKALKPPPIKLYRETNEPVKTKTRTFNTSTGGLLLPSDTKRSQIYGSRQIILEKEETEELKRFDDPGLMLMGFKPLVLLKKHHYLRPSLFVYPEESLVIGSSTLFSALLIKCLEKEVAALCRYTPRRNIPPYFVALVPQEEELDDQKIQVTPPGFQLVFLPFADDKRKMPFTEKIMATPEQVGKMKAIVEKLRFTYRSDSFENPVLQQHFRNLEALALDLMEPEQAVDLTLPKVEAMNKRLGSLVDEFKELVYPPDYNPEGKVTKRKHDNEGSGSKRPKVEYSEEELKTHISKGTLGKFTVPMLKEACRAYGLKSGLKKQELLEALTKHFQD
Sequence of UniProt Q92729 (Q92729 whole entry): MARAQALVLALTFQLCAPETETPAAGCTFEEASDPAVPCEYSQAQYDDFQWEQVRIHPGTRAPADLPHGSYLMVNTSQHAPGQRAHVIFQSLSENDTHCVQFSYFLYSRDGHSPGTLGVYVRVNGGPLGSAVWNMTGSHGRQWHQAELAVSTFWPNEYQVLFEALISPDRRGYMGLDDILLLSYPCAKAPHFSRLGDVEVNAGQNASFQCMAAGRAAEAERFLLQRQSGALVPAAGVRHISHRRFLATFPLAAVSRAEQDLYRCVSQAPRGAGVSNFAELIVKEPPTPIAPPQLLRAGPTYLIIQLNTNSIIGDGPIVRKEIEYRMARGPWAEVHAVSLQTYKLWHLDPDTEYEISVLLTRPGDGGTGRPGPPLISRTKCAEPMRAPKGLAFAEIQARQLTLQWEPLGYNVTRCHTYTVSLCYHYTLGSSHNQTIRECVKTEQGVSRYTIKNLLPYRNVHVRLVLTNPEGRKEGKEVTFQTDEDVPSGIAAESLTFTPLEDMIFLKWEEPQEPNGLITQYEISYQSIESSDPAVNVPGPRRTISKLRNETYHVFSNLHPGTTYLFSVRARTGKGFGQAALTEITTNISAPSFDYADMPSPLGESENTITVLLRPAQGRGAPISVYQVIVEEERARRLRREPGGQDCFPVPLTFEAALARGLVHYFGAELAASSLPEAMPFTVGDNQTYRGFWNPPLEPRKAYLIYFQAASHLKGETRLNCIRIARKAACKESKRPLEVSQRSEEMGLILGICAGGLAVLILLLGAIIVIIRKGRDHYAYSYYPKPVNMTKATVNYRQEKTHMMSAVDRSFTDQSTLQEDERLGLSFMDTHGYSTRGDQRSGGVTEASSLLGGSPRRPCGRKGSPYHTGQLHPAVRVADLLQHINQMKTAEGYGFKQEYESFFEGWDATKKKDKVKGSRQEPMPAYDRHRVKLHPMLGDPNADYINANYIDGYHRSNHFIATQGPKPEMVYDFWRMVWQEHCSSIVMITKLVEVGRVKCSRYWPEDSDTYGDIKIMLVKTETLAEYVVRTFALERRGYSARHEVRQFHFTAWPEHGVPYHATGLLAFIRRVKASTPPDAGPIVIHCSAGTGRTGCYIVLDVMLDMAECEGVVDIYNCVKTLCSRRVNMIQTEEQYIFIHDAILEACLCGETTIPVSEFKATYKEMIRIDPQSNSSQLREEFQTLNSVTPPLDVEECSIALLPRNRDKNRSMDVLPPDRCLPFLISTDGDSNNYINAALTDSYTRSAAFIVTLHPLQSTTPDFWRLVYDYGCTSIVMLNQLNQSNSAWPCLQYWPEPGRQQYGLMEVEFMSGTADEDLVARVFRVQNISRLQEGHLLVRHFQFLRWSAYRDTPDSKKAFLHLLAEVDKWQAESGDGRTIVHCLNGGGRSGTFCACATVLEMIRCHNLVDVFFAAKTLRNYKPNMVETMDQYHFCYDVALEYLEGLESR
Sequence of UniProt Q9UJZ1 (Q9UJZ1 whole entry): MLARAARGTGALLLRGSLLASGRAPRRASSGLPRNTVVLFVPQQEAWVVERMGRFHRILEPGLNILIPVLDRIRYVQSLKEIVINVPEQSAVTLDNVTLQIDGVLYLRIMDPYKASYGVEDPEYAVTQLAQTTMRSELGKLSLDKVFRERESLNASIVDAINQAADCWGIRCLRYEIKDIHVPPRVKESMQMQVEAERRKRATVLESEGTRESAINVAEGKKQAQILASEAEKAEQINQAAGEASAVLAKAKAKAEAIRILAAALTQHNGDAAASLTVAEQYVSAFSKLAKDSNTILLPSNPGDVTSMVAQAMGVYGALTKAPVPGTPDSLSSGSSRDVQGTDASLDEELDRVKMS
Sequence of UniProt P20645 (P20645 whole entry): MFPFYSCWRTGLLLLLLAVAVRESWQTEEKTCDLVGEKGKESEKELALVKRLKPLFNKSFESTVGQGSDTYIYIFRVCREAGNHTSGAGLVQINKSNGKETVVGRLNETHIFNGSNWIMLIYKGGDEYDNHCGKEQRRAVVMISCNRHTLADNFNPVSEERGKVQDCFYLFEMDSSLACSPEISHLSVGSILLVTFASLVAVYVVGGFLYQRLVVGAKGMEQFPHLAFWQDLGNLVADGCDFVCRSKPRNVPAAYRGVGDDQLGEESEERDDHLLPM
Sequence of UniProt Q6NZI2 (Q6NZI2 whole entry): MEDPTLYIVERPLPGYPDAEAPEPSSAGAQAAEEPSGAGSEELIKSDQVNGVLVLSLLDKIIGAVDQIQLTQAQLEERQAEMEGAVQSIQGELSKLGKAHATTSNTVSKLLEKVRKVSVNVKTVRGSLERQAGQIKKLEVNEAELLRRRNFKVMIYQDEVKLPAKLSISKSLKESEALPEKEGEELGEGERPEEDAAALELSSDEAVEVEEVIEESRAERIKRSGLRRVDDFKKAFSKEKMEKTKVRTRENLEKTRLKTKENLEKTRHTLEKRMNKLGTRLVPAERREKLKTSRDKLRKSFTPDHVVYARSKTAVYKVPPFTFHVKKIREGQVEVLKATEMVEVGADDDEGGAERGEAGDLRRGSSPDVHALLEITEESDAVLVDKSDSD
Sequence of UniProt Q13433 (Q13433 whole entry): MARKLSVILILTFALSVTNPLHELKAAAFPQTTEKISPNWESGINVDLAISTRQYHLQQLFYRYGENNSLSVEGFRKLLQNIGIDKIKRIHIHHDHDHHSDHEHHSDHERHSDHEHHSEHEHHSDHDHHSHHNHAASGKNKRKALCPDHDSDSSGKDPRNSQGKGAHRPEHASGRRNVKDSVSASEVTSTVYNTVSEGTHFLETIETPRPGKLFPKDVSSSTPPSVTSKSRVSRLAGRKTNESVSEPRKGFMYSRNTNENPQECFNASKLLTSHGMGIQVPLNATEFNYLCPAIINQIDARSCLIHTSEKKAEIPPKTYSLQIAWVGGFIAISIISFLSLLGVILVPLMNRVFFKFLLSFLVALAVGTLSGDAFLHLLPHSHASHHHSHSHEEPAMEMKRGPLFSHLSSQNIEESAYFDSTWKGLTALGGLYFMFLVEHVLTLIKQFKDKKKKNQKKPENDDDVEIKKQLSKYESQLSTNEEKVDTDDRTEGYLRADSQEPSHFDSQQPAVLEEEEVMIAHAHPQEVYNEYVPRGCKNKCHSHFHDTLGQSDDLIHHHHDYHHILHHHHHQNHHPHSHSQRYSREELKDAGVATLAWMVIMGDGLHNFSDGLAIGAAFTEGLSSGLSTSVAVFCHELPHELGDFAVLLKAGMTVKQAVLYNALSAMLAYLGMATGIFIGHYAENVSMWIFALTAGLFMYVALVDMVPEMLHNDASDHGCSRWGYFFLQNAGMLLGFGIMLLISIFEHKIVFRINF
Sequence of UniProt P34897 (P34897 whole entry): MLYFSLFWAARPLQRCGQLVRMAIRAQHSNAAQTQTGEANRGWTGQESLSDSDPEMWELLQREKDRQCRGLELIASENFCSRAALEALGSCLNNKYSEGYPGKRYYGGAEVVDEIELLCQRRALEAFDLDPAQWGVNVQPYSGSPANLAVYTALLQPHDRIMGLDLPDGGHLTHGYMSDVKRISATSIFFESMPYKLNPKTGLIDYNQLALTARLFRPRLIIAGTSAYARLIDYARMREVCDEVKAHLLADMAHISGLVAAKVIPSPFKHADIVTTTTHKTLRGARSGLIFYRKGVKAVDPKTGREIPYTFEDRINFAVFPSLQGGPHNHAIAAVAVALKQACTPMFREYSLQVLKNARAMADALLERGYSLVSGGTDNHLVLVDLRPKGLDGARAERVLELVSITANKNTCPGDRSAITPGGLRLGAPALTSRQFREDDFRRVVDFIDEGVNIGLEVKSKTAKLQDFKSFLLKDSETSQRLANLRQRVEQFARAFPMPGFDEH
Sequence of UniProt Q02790 (Q02790 whole entry): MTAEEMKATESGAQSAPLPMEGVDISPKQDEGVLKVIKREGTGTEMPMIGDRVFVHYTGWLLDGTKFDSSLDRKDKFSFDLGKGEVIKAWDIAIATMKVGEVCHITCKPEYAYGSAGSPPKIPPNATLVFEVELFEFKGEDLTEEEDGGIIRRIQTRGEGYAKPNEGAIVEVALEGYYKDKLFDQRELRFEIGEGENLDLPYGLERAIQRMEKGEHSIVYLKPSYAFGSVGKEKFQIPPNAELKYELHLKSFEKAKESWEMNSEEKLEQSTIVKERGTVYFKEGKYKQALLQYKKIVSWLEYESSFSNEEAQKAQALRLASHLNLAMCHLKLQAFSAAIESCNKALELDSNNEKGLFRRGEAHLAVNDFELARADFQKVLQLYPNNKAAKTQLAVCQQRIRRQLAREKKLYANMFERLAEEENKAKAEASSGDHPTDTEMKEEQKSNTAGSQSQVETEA
Sequence of UniProt Q06830 (Q06830 whole entry): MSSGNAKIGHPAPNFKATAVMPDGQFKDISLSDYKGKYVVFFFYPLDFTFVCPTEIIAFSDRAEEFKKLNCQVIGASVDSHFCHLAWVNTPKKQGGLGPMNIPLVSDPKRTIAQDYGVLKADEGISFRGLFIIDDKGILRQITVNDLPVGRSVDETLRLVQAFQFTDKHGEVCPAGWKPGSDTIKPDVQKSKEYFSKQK

| Target | lysine labeling ratio R10:1 |
| --- | --- |
| UniProt Q8WXI7 (lysine site: K13402) | 5.02 |
| NOTCH2 (lysine site: K1350) (UniProt Q04721) | 2.12 |
| UniProt P46781 (lysine site: K180) | 2.7 |
| THRAP3 (lysine site: K519) (UniProt Q9Y2W1) | 3.8 |
| UniProt Q6NZI2 (lysine site: K265) | 4.28 |
| DYNC1H1 (lysine site: K2286) (UniProt Q14204) | 1.93 (active) |
| FLNA (lysine site: K2417) (UniProt P21333) | 4.07 |
| SHMT2 (lysine site: K181) (UniProt P34897) | 1.17 (active) |
| XRCC6 (lysine site: K114) (UniProt P12956) | 2.12 |
| NRP1 (lysine site: K509) (UniProt O14786) | 5.12 |
| ROBO1 (lysine site: K490) (UniProt Q9Y6N7) | 2.81 |
| LRP1 (lysine site: K806) (UniProt Q07954) | 1.57 (active) |
| CELSR2 (lysine site: K2001) (UniProt Q9HCU4) | 1.5 (active) |
| STOML2 (lysine site: K145) (UniProt Q9UJZ1) | 3.01 |
| FKBP4 (lysine site: K274) (UniProt Q02790) | 2.78 |
| SLC3A2 (lysine site: K257) (UniProt P08195) | 1.64 (active) |
| TKT (lysine site: K314) (UniProt P29401) | 5.08 |
| M6PR (lysine site: K44) (UniProt P20645) | 2.9 |
| UniProt Q92729 (lysine site: K440) | 1.22 (active) |
| EPPK1 (lysine site: K2707) (UniProt P58107) | 3.42 |
| H2AFX (lysine site: K37) (UniProt P16104) | 2.89 |
| SLC39A6 (lysine site: K249) (UniProt Q13433) | 3.94 |
| PRDX1 (lysine site: K199) (UniProt Q06830) | 2.6 |
